Several values for one entry are separate records, joined by “and”; a condition that tells them apart may be missing. Identical values can stand only once. A number with no mark means an inactive call. Records with an inconclusive call do not appear. A structure can be active in one record and inactive in another. Activity calls are given as the source filed them. Unless noted, calls follow the shape of the dose curve; as a rule, active = well fitted inhibition curve with a large enough effect; inconclusive = small, poorly fitted or top-dose-only effect; inactive = flat fitted curve, though single readings scatter.

Tested on in one assay: not listed separately
Description: Drug repurposing screens with cells derived from glioblastoma tumor samples (AID 1345199). Also: nearly all actives have a fitted effect of over 40% in size. Also: potency is read from the fitted curve at half-maximal effect. As to activity, negative = cell killing: % is scaled to controls: 0 for no effect and ±100 for the full control effect. The following applies: GBM patient neurospheres viability, ATP luminescence, 48 h; at 46.1 µM (top of the series); tumour line C. In a few lines: (§1)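 Four patient lines of CD133+ GBM neurospheres were screened at several concentrations; hits were retested in those lines plus three slower-growing GBM lines, using 48-hour treatment and ATP-based viability.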
Turning to `CC(C)NCC(O)COc1ccc(CCOCC2CC2)cc1` (stereo not given), the activity, negative = cell killing was -27.5%.

Turning to `COc1ccc(CCN(C)CCCC(C#N)(c2ccc(OC)c(OC)c2)C(C)C)cc1OC` (stereo not given), the activity, negative = cell killing was -2.06%.

With `C[C@@H]1CC(=O)NN=C1c1ccc(NN=C(C#N)C#N)cc1`, the activity, negative = cell killing is -26.3%.

Regarding `CS(=O)(=O)CCNCc1ccc(-c2ccc3ncnc(Nc4ccc(OCc5cccc(F)c5)c(Cl)c4)c3c2)o1`, the activity, negative = cell killing was -22.4%.

As to `Cc1ccc(-c2cc(C(F)(F)F)nn2-c2ccc(S(N)(=O)=O)cc2)cc1`, the activity, negative = cell killing was 15.9%.

With `O=C1N(c2ccccc2)c2ccccc2C1(Cc1ccncc1)Cc1ccncc1`, the activity, negative = cell killing is -22.5%.

As for `Cc1cnc(C(=O)NCCc2ccc(S(=O)(=O)NC(=O)NC3CCCCC3)cc2)cn1`, the activity, negative = cell killing was 18%.

Regarding `CCc1cccc2c3c([nH]c12)C(CC)(CC(=O)O)OCC3` (stereo not given), the activity, negative = cell killing is -25.9%.

`O=C1Cc2cc(CCN3CCN(c4nsc5ccccc45)CC3)c(Cl)cc2N1`: the activity, negative = cell killing was -28.3% and -12.6%.

As for `Cc1cn([C@H]2C=C[C@@H](CO)O2)c(=O)[nH]c1=O`, the activity, negative = cell killing is -21.2%.

Consider `CC(C)(C)C(=O)Oc1ccc(S(=O)(=O)Nc2ccccc2C(=O)NCC(=O)O)cc1`, for which the activity, negative = cell killing is -13.4%.

Still in this assay, the particulars now being: GBM patient neurospheres viability, ATP luminescence, 48 h; tumour line A.
Regarding `Clc1ccc2c(c1)C(N1CCNCC1)=Nc1ccccc1O2`, the Potency is 14.1 µM (active).

As to `CCOC(=O)Nc1ccc(NCc2ccc(F)cc2)nc1N`, the Potency is 10 µM (active).

With `CCCNCC(O)COc1ccccc1C(=O)CCc1ccccc1` (stereo not given), the Potency is 7.08 µM (active).

With `Clc1ccc(C(c2ccccc2Cl)C(Cl)Cl)cc1` (stereo not given), the Potency was 22.4 µM (active).

Turning to `CC(C)NCC(O)COc1ccc(CCOCC2CC2)cc1` (stereo not given), the Potency is 17.8 µM (active).

With `COc1ccc(CCN(C)CCCC(C#N)(c2ccc(OC)c(OC)c2)C(C)C)cc1OC` (stereo not given), the Potency is 10 µM (active).

As to `Cc1ccc(-c2cc(C(F)(F)F)nn2-c2ccc(S(N)(=O)=O)cc2)cc1`, the Potency is 8.91 µM (active).

The subject of a further assay is astro (control astrocytes). The assay is described as above. The settings on record: viability, ATP luminescence, 48 h; series mostly up to 45.9 µM; activity, negative = cell killing: at the top concentration. The gist of the method:
as §1
With `CN(C)C(=N)N=C(N)N`, the “activity, negative = cell killing” value is -6.67% [at 21.2 µM].

As to `CCOC(=O)Nc1ccc(NCc2ccc(F)cc2)nc1N`, the Potency result was “inactive”.

On to `C[C@H]1c2cccc(O)c2C(O)=C2C(=O)[C@]3(O)C(O)=C(C(N)=O)C(=O)[C@@H](N(C)C)[C@@H]3[C@@H](O)[C@@H]21`, for which the “activity, negative = cell killing” value is -2.25%.

With `Cn1cnc2c1c(=O)[nH]c(=O)n2C`, the “activity, negative = cell killing” value is -6.48%.

Turning to `CC(C(=O)O)c1cccc(C(=O)c2ccccc2)c1` (stereo not given), the “activity, negative = cell killing” value is -13.3%.

Turning to `Nc1ccn([C@H]2CC[C@@H](CO)O2)c(=O)n1`, the “activity, negative = cell killing” value was -4.15%.

In the case of `NS(=O)(=O)c1cc2c(cc1Cl)NCNS2(=O)=O`, the “activity, negative = cell killing” value is -9.49%.

As for `Nc1nc2c(ncn2COC(CO)CO)c(=O)[nH]1`, the “activity, negative = cell killing” value was -15.5% [at 21.2 µM].

In the case of `CC(C)NCC(O)COc1ccc(CCOCC2CC2)cc1` (stereo not given), the “activity, negative = cell killing” value was -11.3%.

On to `C[C@@H]1CC(=O)NN=C1c1ccc(NN=C(C#N)C#N)cc1`, for which the “activity, negative = cell killing” value is -26.6%.

On to `CS(=O)(=O)CCNCc1ccc(-c2ccc3ncnc(Nc4ccc(OCc5cccc(F)c5)c(Cl)c4)c3c2)o1`, for which the “activity, negative = cell killing” value is -18.9%.

For `CC(C)(C)C(=O)Oc1ccc(S(=O)(=O)Nc2ccccc2C(=O)NCC(=O)O)cc1`, the “activity, negative = cell killing” value was -14.5%.

Another assay deals with Nuclear receptor subfamily 1 group I member 2 (Rattus norvegicus) (UniProt Q9R1A7). Description: qHTS assay for small molecule activators of the rat pregnane X receptor (rPXR) signaling pathway (AID 651751; call rule not given here; also: 0% is about no effect). The settings on record: rPXR reporter cells, luciferase (One-Glo), 24 h.
Sequence of Nuclear receptor subfamily 1 group I member 2 (Rattus norvegicus) (Q9R1A7 whole entry, looked up): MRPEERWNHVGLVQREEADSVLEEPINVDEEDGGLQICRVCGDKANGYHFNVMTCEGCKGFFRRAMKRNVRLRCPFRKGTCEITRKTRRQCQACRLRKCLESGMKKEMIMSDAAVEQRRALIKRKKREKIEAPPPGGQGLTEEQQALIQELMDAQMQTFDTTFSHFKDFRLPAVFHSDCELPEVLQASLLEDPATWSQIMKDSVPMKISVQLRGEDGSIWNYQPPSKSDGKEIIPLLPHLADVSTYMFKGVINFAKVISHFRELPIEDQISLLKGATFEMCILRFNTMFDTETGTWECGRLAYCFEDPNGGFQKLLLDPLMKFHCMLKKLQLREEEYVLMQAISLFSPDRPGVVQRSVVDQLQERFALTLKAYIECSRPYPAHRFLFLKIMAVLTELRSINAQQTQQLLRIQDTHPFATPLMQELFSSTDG
As to `Cn1c(=O)c2c(ncn2C)n(C)c1=O`, the max response is 0.943% and 1.54%.

Consider `Cn1cnc2c1c(=O)[nH]c(=O)n2C`, for which the max response was 2.94%.

As for `Nc1ccn([C@H]2CC[C@@H](CO)O2)c(=O)n1`, the max response is 4.04% and 0.741%.

`NS(=O)(=O)c1cc2c(cc1Cl)NCNS2(=O)=O`: the max response was -0.0581% and 1.2%.

Take `Cc1cn([C@H]2C=C[C@@H](CO)O2)c(=O)[nH]c1=O`: the max response was 0.921% and -1.01% and -5.21%.

Source of the values: PubChem BioAssay (NCATS).
